Reference: PubChem BioAssay (NCATS)
Results filed as inconclusive are left out. A call without a number means that no potency is given here. Calls of active or inactive are those of the source. The call rests on the fitted dose curve; in most records, active means well fitted curve in the direction sought with a large enough effect; inconclusive means small, poorly fitted or top-dose-only effect, or another doubt; inactive means no such curve, though single readings can be large; an effect the other way counts as inactive or inconclusive.

Columns and labels:
[1] = target: Chromobox protein homolog 1 (Homo sapiens) (UniProt P83916); test: qHTS Validation Assay for Inhibitors of HP1-beta Chromodomain Interactions with Methylated Histone Tails (AID 488953); further: nearly all actives have a fitted effect of over 50% in size; further: potency means the concentration at half of the fitted maximal effect
Sequence of Chromobox protein homolog 1 (Homo sapiens) (P83916 whole entry, looked up): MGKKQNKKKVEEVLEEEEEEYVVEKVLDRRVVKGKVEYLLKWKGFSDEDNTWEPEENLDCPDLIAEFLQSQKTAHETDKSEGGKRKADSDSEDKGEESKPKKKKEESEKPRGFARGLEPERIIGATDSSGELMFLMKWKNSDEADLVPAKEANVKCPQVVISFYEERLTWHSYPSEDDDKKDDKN
Summary of the method: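 Measured as loss of AlphaScreen luminescence from streptavidin donor and nickel acceptor beads (10 ug/mL final) bridging HP1-beta and biotin-H3(1-18)K9me3, each 50 nM. Compounds met the preassembled complex for 30 min at RT.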

[2] = target: Methanococcus maripaludis chaperonin (MmCpn) (UniProt Q6LX38); test: High-Throughput Screening for Modulators of Cytosolic Chaperonin Activity: MmCpn Primary Screen (AID 488978);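 further: 50 nM MmCpn enzyme hydrolysing 30 µM ATP at 37 °C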
Sequence of Methanococcus maripaludis chaperonin (MmCpn) (Q6LX38 1-543): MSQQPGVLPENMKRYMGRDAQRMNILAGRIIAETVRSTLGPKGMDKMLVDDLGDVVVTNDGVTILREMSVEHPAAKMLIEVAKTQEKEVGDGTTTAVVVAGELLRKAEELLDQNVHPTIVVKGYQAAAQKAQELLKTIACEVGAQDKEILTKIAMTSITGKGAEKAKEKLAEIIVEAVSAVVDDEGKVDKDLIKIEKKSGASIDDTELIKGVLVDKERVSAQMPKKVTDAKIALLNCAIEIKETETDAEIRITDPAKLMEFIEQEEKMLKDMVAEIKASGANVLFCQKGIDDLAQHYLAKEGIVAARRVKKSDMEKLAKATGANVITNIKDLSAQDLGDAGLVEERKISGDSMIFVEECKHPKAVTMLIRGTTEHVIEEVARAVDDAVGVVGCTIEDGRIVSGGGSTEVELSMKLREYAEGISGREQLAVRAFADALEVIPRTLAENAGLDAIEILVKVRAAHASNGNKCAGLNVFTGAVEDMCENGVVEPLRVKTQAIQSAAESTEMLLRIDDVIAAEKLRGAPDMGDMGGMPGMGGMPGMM
Summary of the method: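 MmCpn at 50 nM final was preincubated 5 min at RT with compound. ATP was then added at 30 uM final for 10 min at 37 C. ADP formed was detected by Transcreener HTRF (665/590 nm).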

[3] = target: Transient receptor potential cation channel subfamily V member 1 (Homo sapiens) (UniProt Q8NER1); test: HTS Assay for Compounds that Act as Enhancers of the Vanilloid Receptor 1 (AID 488979)
Sequence of Transient receptor potential cation channel subfamily V member 1 (Homo sapiens) (Q8NER1 whole entry, looked up): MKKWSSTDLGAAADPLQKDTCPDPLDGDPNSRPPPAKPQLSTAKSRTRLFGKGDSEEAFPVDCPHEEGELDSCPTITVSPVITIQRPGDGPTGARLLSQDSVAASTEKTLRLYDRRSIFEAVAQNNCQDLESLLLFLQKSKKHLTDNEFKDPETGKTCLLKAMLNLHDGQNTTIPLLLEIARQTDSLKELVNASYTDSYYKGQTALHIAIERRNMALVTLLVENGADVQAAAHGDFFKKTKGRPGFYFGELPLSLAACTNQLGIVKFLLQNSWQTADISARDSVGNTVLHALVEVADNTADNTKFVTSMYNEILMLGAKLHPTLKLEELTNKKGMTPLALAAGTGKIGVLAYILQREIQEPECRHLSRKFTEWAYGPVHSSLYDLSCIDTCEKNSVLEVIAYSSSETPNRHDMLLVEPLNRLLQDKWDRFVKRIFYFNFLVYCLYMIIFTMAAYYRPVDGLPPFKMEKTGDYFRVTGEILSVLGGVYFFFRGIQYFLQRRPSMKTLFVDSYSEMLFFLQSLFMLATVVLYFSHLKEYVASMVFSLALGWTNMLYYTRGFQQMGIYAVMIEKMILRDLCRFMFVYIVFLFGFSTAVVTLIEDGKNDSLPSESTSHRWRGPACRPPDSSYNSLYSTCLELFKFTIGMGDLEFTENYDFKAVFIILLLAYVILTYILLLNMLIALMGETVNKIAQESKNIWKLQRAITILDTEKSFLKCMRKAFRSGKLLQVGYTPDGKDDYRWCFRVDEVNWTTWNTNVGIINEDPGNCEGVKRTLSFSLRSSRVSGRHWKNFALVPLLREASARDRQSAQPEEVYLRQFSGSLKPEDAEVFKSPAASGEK
Summary of the method: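 Calcium influx kinetics via Fluo-8 (480/520 nm) in TRPV1-expressing cells, 2000/well cultured overnight at 35.5C. Compound-alone read 3 min (agonist phase), followed by EC20 capsaicin challenge for 2 min (enhancer phase).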

[4] = target: Thyrotropin receptor (Homo sapiens) (UniProt P16473); test: qHTS Assay for Antagonists of the Thyroid Stimulating Hormone Receptor (AID 488980); further: series mostly up to about 58 µM
Sequence of Thyrotropin receptor (Homo sapiens) (P16473 whole entry, looked up): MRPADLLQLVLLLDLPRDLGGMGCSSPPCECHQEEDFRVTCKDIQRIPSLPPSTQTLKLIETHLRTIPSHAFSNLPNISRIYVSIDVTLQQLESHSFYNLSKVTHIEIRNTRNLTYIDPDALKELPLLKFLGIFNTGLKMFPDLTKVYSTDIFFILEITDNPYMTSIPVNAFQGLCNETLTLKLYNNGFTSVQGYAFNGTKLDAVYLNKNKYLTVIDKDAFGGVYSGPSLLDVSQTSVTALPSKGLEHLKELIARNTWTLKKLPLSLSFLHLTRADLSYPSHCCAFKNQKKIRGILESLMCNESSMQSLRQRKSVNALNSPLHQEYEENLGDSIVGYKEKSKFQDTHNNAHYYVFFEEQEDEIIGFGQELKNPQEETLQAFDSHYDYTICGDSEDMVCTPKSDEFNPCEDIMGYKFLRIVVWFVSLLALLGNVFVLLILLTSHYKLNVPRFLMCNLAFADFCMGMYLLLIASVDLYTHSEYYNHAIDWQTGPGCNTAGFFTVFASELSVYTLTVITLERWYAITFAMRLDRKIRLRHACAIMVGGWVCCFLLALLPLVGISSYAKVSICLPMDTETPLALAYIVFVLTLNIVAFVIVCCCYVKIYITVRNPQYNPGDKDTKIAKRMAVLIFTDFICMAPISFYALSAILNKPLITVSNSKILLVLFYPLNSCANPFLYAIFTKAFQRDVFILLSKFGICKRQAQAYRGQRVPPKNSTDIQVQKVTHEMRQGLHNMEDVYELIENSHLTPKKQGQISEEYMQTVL
Summary of the method: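 TSHR-transfected HEK293 cells (2000/well) in HEPES-buffered HBSS with 70 uM RO 20-1724 were stimulated with 4 nM TSH (EC80, final) in the presence of compound. cAMP was measured by HTRF competition after lysis and 30 min at RT.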

[5] = target: D(1A) dopamine receptor (Homo sapiens) (UniProt P21728); test: HTS Assay for Allosteric Agonists of the Human D1 Dopamine Receptor: Primary Screen for Agonists (AID 488981); further: potency means the concentration at half of the fitted maximal effect
Sequence of D(1A) dopamine receptor (Homo sapiens) (P21728 whole entry, looked up): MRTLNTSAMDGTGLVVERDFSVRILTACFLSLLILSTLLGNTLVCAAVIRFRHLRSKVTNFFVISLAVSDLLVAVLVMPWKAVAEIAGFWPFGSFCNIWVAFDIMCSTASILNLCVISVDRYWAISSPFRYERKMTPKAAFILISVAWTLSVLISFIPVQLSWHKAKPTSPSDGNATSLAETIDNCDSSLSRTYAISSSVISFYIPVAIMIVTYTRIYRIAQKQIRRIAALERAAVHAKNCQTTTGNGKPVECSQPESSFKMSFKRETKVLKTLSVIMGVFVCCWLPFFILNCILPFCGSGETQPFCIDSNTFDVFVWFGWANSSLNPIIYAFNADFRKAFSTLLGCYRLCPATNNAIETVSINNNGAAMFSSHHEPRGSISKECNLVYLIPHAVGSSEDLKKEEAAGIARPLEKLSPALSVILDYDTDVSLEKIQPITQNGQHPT
Summary of the method: (§1)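 Calcium flux in an inducible, force-coupled HEK293 Trex D1 line (overnight at 30 C): agonist mode is the 180 s kinetic read after compound; potentiator mode is the following 180 s read after dopamine at EC20.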

[6] = target: D(1A) dopamine receptor (Homo sapiens) (UniProt P21728); test: HTS Assay for Allosteric Agonists of the Human D1 Dopamine Receptor: Primary Screen for Potentiators (AID 488982)
Summary of the method: as §1

[7] = target: D(1A) dopamine receptor (Homo sapiens) (UniProt P21728); test: HTS Assay for Allosteric Agonists of the Human D1 Dopamine Receptor: Primary Screen for Antagonists (AID 488983);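 further: calcium flux response to an EC80 dopamine challenge measured with no-wash dye; nearly all actives have a fitted effect of over 65% in size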; further: potency means the concentration at half of the fitted maximal effect
Summary of the method: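 Screening of inducible HEK293 T-REx D1 cells: compound first, EC80 dopamine 180 s later, each phase read kinetically for calcium over 180 s.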

[8] = Validation screen for small molecules that induce genotoxicity in human embryonic kidney (HEK293T) cells expressing luciferase-tagged ELG1 (AID 493106)
Summary of the method: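 Reporter-gene quantitative HTS in HEK293T cells carrying luciferase-tagged ELG1, whose level climbs under genotoxic stress. Compound exposure lasts 16 hr at 37 °C before luciferase detection.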

[9] = target: ATPase family AAA domain-containing protein 5 (Homo sapiens) (UniProt Q96QE3); test: Validation screen for small molecules that inhibit ELG1-dependent DNA repair in human embryonic kidney (HEK293T) cells expressing luciferase-tagged ELG1 (AID 493107); further: nearly all actives have a fitted effect of over 70% in size; further: potency means the concentration at half of the fitted maximal effect
Sequence of ATPase family AAA domain-containing protein 5 (Homo sapiens) (Q96QE3 whole entry, looked up, the tested form may be a part): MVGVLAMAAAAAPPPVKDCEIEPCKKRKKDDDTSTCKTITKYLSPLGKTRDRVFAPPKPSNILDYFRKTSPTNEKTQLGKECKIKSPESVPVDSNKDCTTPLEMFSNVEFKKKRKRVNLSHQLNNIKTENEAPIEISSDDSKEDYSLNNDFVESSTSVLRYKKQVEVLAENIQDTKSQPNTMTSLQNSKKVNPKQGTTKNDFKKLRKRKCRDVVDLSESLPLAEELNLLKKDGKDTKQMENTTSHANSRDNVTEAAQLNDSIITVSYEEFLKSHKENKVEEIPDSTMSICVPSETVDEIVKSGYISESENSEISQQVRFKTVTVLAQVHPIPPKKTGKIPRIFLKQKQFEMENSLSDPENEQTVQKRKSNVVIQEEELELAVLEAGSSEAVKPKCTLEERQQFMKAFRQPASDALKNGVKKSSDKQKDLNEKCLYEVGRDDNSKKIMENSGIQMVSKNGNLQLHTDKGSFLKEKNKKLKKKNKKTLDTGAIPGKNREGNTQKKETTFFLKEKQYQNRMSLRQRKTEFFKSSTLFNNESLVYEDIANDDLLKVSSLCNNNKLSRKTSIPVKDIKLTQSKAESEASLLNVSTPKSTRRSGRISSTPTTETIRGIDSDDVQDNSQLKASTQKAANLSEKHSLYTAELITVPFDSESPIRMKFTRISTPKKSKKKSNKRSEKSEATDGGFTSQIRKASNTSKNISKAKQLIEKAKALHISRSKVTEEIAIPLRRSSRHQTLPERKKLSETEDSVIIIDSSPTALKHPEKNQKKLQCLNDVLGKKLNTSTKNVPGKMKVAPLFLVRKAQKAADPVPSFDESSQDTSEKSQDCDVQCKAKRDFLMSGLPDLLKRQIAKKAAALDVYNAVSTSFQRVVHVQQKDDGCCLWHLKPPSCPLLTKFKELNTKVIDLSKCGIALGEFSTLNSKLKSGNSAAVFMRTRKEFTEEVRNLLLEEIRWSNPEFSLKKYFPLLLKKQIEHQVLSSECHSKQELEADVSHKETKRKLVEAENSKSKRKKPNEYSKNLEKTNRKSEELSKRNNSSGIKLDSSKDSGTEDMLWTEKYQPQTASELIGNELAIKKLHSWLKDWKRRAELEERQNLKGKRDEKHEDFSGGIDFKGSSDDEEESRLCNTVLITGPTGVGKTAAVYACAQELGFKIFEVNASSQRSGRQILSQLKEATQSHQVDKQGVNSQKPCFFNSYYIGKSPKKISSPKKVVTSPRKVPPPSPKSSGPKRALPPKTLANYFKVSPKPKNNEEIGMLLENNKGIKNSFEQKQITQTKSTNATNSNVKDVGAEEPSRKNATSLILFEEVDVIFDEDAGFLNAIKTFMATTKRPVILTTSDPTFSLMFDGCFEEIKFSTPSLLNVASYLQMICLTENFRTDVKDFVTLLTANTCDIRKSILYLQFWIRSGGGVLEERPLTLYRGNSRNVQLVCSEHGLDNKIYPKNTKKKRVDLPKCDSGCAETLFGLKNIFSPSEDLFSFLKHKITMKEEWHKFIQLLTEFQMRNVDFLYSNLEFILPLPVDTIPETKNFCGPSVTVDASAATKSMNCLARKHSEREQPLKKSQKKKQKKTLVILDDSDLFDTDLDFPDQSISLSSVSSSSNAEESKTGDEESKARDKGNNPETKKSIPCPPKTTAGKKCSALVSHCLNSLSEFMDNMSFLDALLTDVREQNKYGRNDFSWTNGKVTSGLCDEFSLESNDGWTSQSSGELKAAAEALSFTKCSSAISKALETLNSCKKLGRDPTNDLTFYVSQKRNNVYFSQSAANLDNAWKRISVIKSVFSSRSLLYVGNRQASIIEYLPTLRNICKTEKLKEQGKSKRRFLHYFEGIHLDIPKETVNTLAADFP
Summary of the method: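 Quantitative HTS in HEK293T cells carrying luciferase-tagged ELG1, stimulated with 5-fluorouridine alongside compound for 16 hr. Loss of luciferase signal marks inhibition of ELG1 response.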

[10] = target: Tyrosyl-DNA phosphodiesterase 1 (Homo sapiens) (UniProt Q9NUW8); test: Confirmation Assay for Inhibitors of Tyrosyl-DNA Phosphodiesterase (TDP1) (AID 489007); conditions: recombinant human TDP1 enzymatic activity, dose-response; further: potency means the concentration at half of the fitted maximal effect; nearly all actives have a fitted effect of over 40% in size
Summary of the method: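 Confirmation of primary-screen follow-ups in a qHTS format. Substrate cleavage by Tdp1 (1 nM) of a 3'-phosphotyrosine-FITC, 5'-biotin oligo (15 nM) was monitored as decreased AlphaScreen signal after a 5 min room-temperature reaction.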

| SMILES | Potency [1] | outcome [2] | outcome [3] | outcome [4] | Potency [5] | outcome [6] | Potency [7] | outcome [8] | Potency [9] | Potency [10] |
| --- | --- | --- | --- | --- | --- | --- | --- | --- | --- | --- |
| Cc1nccc2c1[nH]c1ccccc12 | inactive | inactive | inactive | inactive | inactive | inactive | inactive | inactive | 9.2 µM (active) | – |
| NC(=NCCC[C@H](N)C(=O)O)N[N+](=O)[O-] | inactive | inactive | inactive | inactive | inactive | inactive | inactive | inactive | inactive | – |
| NC(N)=NOCCC(N)C(=O)O (centres undefined) | inactive | inactive | inactive | inactive | inactive | inactive | inactive | inactive | inactive | – |
| C[C@]12N[C@H](Cc3ccccc31)c1ccccc12 | 0.0075 µM (active) | inactive | inactive | inactive | inactive | inactive | inactive | inactive | inactive | – |
| Clc1ccc(C(c2ccc(Cl)cc2)n2cc[n+](CC(OCc3ccc(Cl)cc3Cl)c3ccc(Cl)cc3Cl)c2)cc1 (centres undefined) | 50.1 µM (active) | – | inactive | inactive | – | – | – | inactive | – | – |
| NCCc1c[nH]c2ccccc12 | inactive | inactive | inactive | inactive | inactive | – | inactive | inactive | – | – |
| CC[C@@H](C(N)=O)N1CCCC1=O | inactive | inactive | – | – | inactive | inactive | inactive | inactive | inactive | – |
| Cc1nc(-c2ccc(-c3ccc(C(=O)N4CCc5cc6c(cc54)C4(CCN(C)CC4)CO6)cc3)c(C)c2)no1 | – | – | inactive | inactive | – | – | – | – | – | – |
| CC(C)Oc1cccnc1N(C)C1CCN(Cc2ccccc2)CC1 | – | inactive | inactive | inactive | inactive | inactive | – | inactive | inactive | – |
| CS(=N)(=O)CC[C@H](N)C(=O)O (some centres undefined) | – | inactive | inactive | inactive | inactive | inactive | inactive | inactive | inactive | – |
| O=C(O)Cc1cnc[nH]1 | – | inactive | inactive | inactive | inactive | inactive | inactive | inactive | inactive | – |
| C[N+](C)(C)CC(=O)O | – | – | inactive | – | – | – | – | – | – | – |
| NC1CCc2cc(O)c(O)cc2C1 (centres undefined) | – | inactive | inactive | inactive | 0.158 µM (active) | inactive | 0.0891 µM (active) | inactive | inactive | – |
| CC[C@@H]1C(=O)OC[C@@H]1Cc1cncn1C | – | – | inactive | inactive | – | – | – | – | – | – |
| CNCCc1ccc(O)c(O)c1 | – | inactive | inactive | inactive | 0.282 µM (active) | inactive | 0.251 µM (active) | inactive | inactive | – |
| CC(=O)NCCc1c[nH]c2ccccc12 | – | inactive | inactive | inactive | inactive | inactive | inactive | inactive | inactive | – |
| CC(=O)[O][Hg][c]1ccccc1 | – | – | – | – | – | – | – | – | – | 10 µM (active) |
| O=C1CCCN1CC#CCN1CCCC1 | inactive | inactive | inactive | inactive | inactive | – | inactive | inactive | inactive | – |

| SMILES | Potency [1] | outcome [2] | outcome [3] | outcome [4] | Potency [5] | outcome [6] | Potency [7] | outcome [8] | Potency [9] | Potency [10] |
| --- | --- | --- | --- | --- | --- | --- | --- | --- | --- | --- |
| NC1CC1c1ccccc1 (centres undefined) | inactive | – | inactive | inactive | – | – | – | inactive | inactive | – |
| C/C=C(/C)C(=O)O[C@H]1C(C)=C2[C@H]([C@@H]1OC(=O)CCCCCCC)[C@@](C)(OC(C)=O)C[C@H](OC(=O)CCC)[C@@]1(O)[C@H]2OC(=O)[C@@]1(C)O | inactive | inactive | – | – | – | – | – | inactive | – | – |
| O=C(O)CC[N+](=O)[O-] | inactive | inactive | inactive | – | inactive | inactive | inactive | inactive | inactive | – |
| CC[C@@]1(O)C(=O)OCc2c1cc1n(c2=O)Cc2cc3ccccc3nc2-1 | – | inactive | inactive | inactive | inactive | inactive | inactive | inactive | 0.461 µM (active) | – |
| Oc1ccc2c3c1O[C@H]1c4[nH]c5c(c4C[C@@]4(O)[C@@H](C2)N(CC2CC2)CC[C@]314)C[C@@]1(O)[C@H]2Cc3ccc(O)c4c3[C@@]1(CCN2CC1CC1)[C@H]5O4 | – | inactive | inactive | inactive | inactive | inactive | inactive | inactive | inactive | – |
| CN[C@@H]1C[C@@H](c2ccc(Cl)c(Cl)c2)c2ccccc21 | inactive | inactive | – | inactive | 12.6 µM (active) | inactive | – | inactive | 23.1 µM (active) | – |
| Cc1c(C(=O)c2cccc3ccccc23)c2cccc3c2n1[C@H](CN1CCOCC1)CO3 | 0.006 µM (active) | – | inactive | inactive | inactive | – | inactive | inactive | – | – |
| COc1ccc2c(c[n+](C)c3c4cc5c(cc4ccc23)OCO5)c1OC | – | inactive | inactive | inactive | inactive | inactive | inactive | inactive | inactive | – |
| CN[C@@H](C)[C@H](O)c1ccccc1 | – | – | – | inactive | – | – | – | – | – | – |
| c1ccc(C2(c3ccccc3)CC2C2=NCCN2)cc1 (centres undefined) | inactive | inactive | – | – | inactive | inactive | inactive | inactive | inactive | – |
| CC(C)NC(C)Cc1ccc(I)cc1 (centres undefined) | inactive | inactive | – | inactive | inactive | inactive | inactive | inactive | inactive | – |
| CN1C2CCC1CC(OC(=O)c1cc(Cl)cc(Cl)c1)C2 (centres undefined) | inactive | inactive | inactive | inactive | – | inactive | inactive | inactive | inactive | – |
| COC(=O)[C@@H](N)CCCN=C(N)N[N+](=O)[O-] | inactive | inactive | – | – | inactive | inactive | inactive | inactive | inactive | – |
| S=C(NC1CCCCC1)N1CCC(c2cnc[nH]2)CC1 | – | inactive | – | inactive | inactive | inactive | inactive | inactive | inactive | – |
| CCCN1CCC[C@H](c2cccc(O)c2)C1 | inactive | – | inactive | inactive | inactive | inactive | inactive | inactive | inactive | – |
| CNCCc1c[nH]c2ccc(O)cc12 | – | inactive | inactive | inactive | inactive | inactive | inactive | inactive | inactive | – |
| O=C(N[C@H]1CN2CCC1CC2)c1ccc(Cl)cc1 | inactive | inactive | – | – | inactive | inactive | inactive | inactive | inactive | – |
